Reference: PubChem BioAssay (NCI)
The panel holds about 83,000 compounds, 20% with a hit somewhere; the sample as a whole holds those more often.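 Plates (96-well) were seeded with cells, treated with compound at one concentration, and incubated for 48 hours before percent growth was determined.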 Unmarked numbers belong to inactive results. Calls of active or inactive are those of the source. How the source made its calls: active means growth percent below 10; inactive means the rest.

system: U251 CNS; assay: NCI-60 one-dose screen, 48 h (100 = growth as untreated, 0 = no growth, -100 = all killed); details: 10 µM unless noted

Structure (SMILES)	growth
O=[N+]([O-])c1ccc(NC(=S)NNC(=S)Nc2ccc(F)cc2)cc1	90.5%
O=C(COc1ccc(/C=C2\C(=O)Nc3ccc(F)cc32)cc1)Nc1ccccc1	94.4%
O=C1[C@@H]2Cc3c([nH]c4ccccc34)[C@H](c3ccc(Br)cc3)N2C(=O)CN1C1CCN(Cc2c(Cl)cccc2Cl)CC1	96.9%
C/C(=N\NC(=O)/C=C/CC(=O)O)c1nnn(-c2ccc([N+](=O)[O-])cc2)c1C	100%
CS(=O)(=O)c1nccc(-c2c(-c3cccc(OCc4ccc(Cl)c(C(F)(F)F)c4)c3)nc3sccn23)n1	98.3%
CCOC(=O)Nc1ccc2c(ccn2C(=O)c2cccc(F)c2)c1	25.7%
COC(=O)c1cccc(NC2=CC(=O)C(C)=C(C)C2=O)c1	94.7%
CCCCc1nc2c(N)nc3ccccc3c2n1Cc1ccc(OC)cc1	67.9%
COC(=O)CCSC1=C(C)C(=O)c2ccccc2C1=O	85.1%
O=S(=O)(NCCCNc1nccc(-c2[nH]c(-c3ccccc3)nc2-c2ccc(F)c(O)c2)n1)c1cccc(F)c1	99.4%
C/C(=C(\c1ccc(O)cc1)c1ccc(OCCN2CCCCCC2)cc1)c1ccc(Cl)cc1	-81.1% (active)
Fc1cccc(Cl)c1/C=N/Nc1nc(N/N=C/c2c(F)cccc2Cl)nc(N2CCCCC2)n1	26.8%
COc1cc2cc(Oc3ccc(NC(=O)Nc4ccc(F)c(C(F)(F)F)c4)cc3)c(C)nc2cc1OCCN(C)C	100%
COC(=O)c1cccc(NC2=C(Cl)C(=O)C(C)=C(C)C2=O)c1	102%
O=C1C(SCc2ccccc2)=C(Cl)CN1c1ccc(Cl)cc1	86.3%
Cc1ccc2c(n1)C(=O)C(Cl)=C(Nc1cccc(C(F)(F)F)c1)C2=O	95.7%
Cc1cc(C)cc(NC2=C(Cl)C(=O)c3nc(C)ccc3C2=O)c1	89.8%
COc1ccc2[nH]cc(/C=N/Nc3ccnc4cc(Cl)ccc34)c2c1	-83.3% (active)
COc1ccccc1N1CCN(C2=C(Cl)C(=O)c3ncccc3C2=O)CC1	102%
C#CCN(C)CCCOc1ccc(NC(=O)CCCCCCCCC(=O)NO)cc1Cl	64.3%

Structure (SMILES)	growth
Cn1cc(C2=C(c3coc4cc(Br)ccc34)C(=O)NC2=O)c2ccccc21	83.7%
CCc1cc(OC(=O)N2CCN(CCC(C)(COC(C)(C)C)COC(C)(C)C)CC2)ccc1Nc1cc(-c2ccc(-n3cccn3)cc2)[nH]n1	74.9%
CS(=O)(=O)c1ccc(/C(=N/N=C(N)N)c2ccc(F)cc2)cc1	67.2%
O=C(N/N=C\c1ccc(F)cc1)c1ccc2nc(-c3ccc(Br)cc3)[nH]c2c1	-62.1% (active)
CNC(=O)Nc1ccc(Nc2cc(-c3ccc(-n4cccn4)cc3)[nH]n2)c(C)c1	106%
COc1ccc(C(C)=C(c2ccc(OCCN(C)C)cc2)c2ccc(OCCN(C)C)cc2)cc1	-64.1% (active)
CN1CCN(c2ccc(C(=O)/C=C/c3cc(F)cc(C(F)(F)F)c3)cc2)CC1	51.4%
O=C1c2ccccc2C23C(=C(c4cncnc4)c4ccccc42)CCCN13 (stereo not given)	102%
NC(=O)c1c(NC(=O)c2ccc(C(F)(F)F)cc2)sc2c1CCC(=O)C2	7.99% (active)
Cc1ccc2c(n1)C(=O)C(Cl)=C(Nc1cccc(C)c1C)C2=O	-7.55% (active)
CCCCCCNC(=O)Oc1ccc(/C(=C(/C)c2ccc(OC)cc2)c2ccc(OCCN3CCCCCC3)cc2)cc1	19.6%
NS(=O)(=O)c1ccc(Nc2nc(N/N=C/C=C/c3ccccc3)nc(Nc3ccccc3)n2)cc1	51.1%
CC/C(=C(/c1ccc(Cl)cc1)c1ccc(OCCN)cc1)c1ccccc1	92.6%
COC(=O)c1ccc(NC2=C(Cl)C(=O)C(C)=C(C)C2=O)cc1	59.4%
COc1ccc(NC(=O)CCCCCCNC(=O)C(O)(O)C(F)(F)F)cc1	39.7%
COc1cc2c3c(cc4c5c(ccc4c3c1OC)OCO5)N(CCN(C)C)C2=O	-2.59% (active)
O=S(=O)(Oc1ccc(-c2cn3ccoc3n2)cc1)C1CCCCC1	104%
COc1ccc(-c2nc(C#N)c(N3CCC(S(=O)(=O)N4CCOCC4)CC3)o2)cc1	104%
O=c1c2cc(-c3ccc(F)cc3F)ccc2n(Nc2ccccc2)c(=O)n1-c1cccc(C(F)(F)F)c1	9.58% (active)
COc1ccc(OC)c(CCn2cncc2-c2c[nH]c3ccc(Cl)cc23)c1	47.1%

system: PC-3 prostate; assay: as above; details: 10 µM unless noted

Structure (SMILES)	growth
O=[N+]([O-])c1ccc(NC(=S)NNC(=S)Nc2ccc(F)cc2)cc1	76.5%
O=C(COc1ccc(/C=C2\C(=O)Nc3ccc(F)cc32)cc1)Nc1ccccc1	94.9%
O=C1[C@@H]2Cc3c([nH]c4ccccc34)[C@H](c3ccc(Br)cc3)N2C(=O)CN1C1CCN(Cc2c(Cl)cccc2Cl)CC1	80%
C/C(=N\NC(=O)/C=C/CC(=O)O)c1nnn(-c2ccc([N+](=O)[O-])cc2)c1C	94.7%
CS(=O)(=O)c1nccc(-c2c(-c3cccc(OCc4ccc(Cl)c(C(F)(F)F)c4)c3)nc3sccn23)n1	86.5%
CCOC(=O)Nc1ccc2c(ccn2C(=O)c2cccc(F)c2)c1	42%
COC(=O)c1cccc(NC2=CC(=O)C(C)=C(C)C2=O)c1	79.7%
CCCCc1nc2c(N)nc3ccccc3c2n1Cc1ccc(OC)cc1	43.5%
COC(=O)CCSC1=C(C)C(=O)c2ccccc2C1=O	72.6%
O=S(=O)(NCCCNc1nccc(-c2[nH]c(-c3ccccc3)nc2-c2ccc(F)c(O)c2)n1)c1cccc(F)c1	77.3%
C/C(=C(\c1ccc(O)cc1)c1ccc(OCCN2CCCCCC2)cc1)c1ccc(Cl)cc1	-69.9% (active)
Fc1cccc(Cl)c1/C=N/Nc1nc(N/N=C/c2c(F)cccc2Cl)nc(N2CCCCC2)n1	18.7%
COc1cc2cc(Oc3ccc(NC(=O)Nc4ccc(F)c(C(F)(F)F)c4)cc3)c(C)nc2cc1OCCN(C)C	92%
COC(=O)c1cccc(NC2=C(Cl)C(=O)C(C)=C(C)C2=O)c1	71.9%
O=C1C(SCc2ccccc2)=C(Cl)CN1c1ccc(Cl)cc1	107%
Cc1ccc2c(n1)C(=O)C(Cl)=C(Nc1cccc(C(F)(F)F)c1)C2=O	69.6%
Cc1cc(C)cc(NC2=C(Cl)C(=O)c3nc(C)ccc3C2=O)c1	59.4%
COc1ccc2[nH]cc(/C=N/Nc3ccnc4cc(Cl)ccc34)c2c1	-86.4% (active)
COc1ccccc1N1CCN(C2=C(Cl)C(=O)c3ncccc3C2=O)CC1	79%
C#CCN(C)CCCOc1ccc(NC(=O)CCCCCCCCC(=O)NO)cc1Cl	73.9%

Structure (SMILES)	growth
Cn1cc(C2=C(c3coc4cc(Br)ccc34)C(=O)NC2=O)c2ccccc21	69.3%
CCc1cc(OC(=O)N2CCN(CCC(C)(COC(C)(C)C)COC(C)(C)C)CC2)ccc1Nc1cc(-c2ccc(-n3cccn3)cc2)[nH]n1	53.9%
CS(=O)(=O)c1ccc(/C(=N/N=C(N)N)c2ccc(F)cc2)cc1	73.9%
O=C(N/N=C\c1ccc(F)cc1)c1ccc2nc(-c3ccc(Br)cc3)[nH]c2c1	40.4%
CNC(=O)Nc1ccc(Nc2cc(-c3ccc(-n4cccn4)cc3)[nH]n2)c(C)c1	107%
COc1ccc(C(C)=C(c2ccc(OCCN(C)C)cc2)c2ccc(OCCN(C)C)cc2)cc1	1.05% (active)
CN1CCN(c2ccc(C(=O)/C=C/c3cc(F)cc(C(F)(F)F)c3)cc2)CC1	60.2%
O=C1c2ccccc2C23C(=C(c4cncnc4)c4ccccc42)CCCN13 (stereo not given)	88.8%
NC(=O)c1c(NC(=O)c2ccc(C(F)(F)F)cc2)sc2c1CCC(=O)C2	-6.96% (active)
Cc1ccc2c(n1)C(=O)C(Cl)=C(Nc1cccc(C)c1C)C2=O	12.4%
CCCCCCNC(=O)Oc1ccc(/C(=C(/C)c2ccc(OC)cc2)c2ccc(OCCN3CCCCCC3)cc2)cc1	24.5%
NS(=O)(=O)c1ccc(Nc2nc(N/N=C/C=C/c3ccccc3)nc(Nc3ccccc3)n2)cc1	47.5%
CC/C(=C(/c1ccc(Cl)cc1)c1ccc(OCCN)cc1)c1ccccc1	103%
COC(=O)c1ccc(NC2=C(Cl)C(=O)C(C)=C(C)C2=O)cc1	36.6%
COc1ccc(NC(=O)CCCCCCNC(=O)C(O)(O)C(F)(F)F)cc1	52.7%
COc1cc2c3c(cc4c5c(ccc4c3c1OC)OCO5)N(CCN(C)C)C2=O	6.59% (active)
O=S(=O)(Oc1ccc(-c2cn3ccoc3n2)cc1)C1CCCCC1	91.5%
COc1ccc(-c2nc(C#N)c(N3CCC(S(=O)(=O)N4CCOCC4)CC3)o2)cc1	98.2%
O=c1c2cc(-c3ccc(F)cc3F)ccc2n(Nc2ccccc2)c(=O)n1-c1cccc(C(F)(F)F)c1	1.28% (active)
COc1ccc(OC)c(CCn2cncc2-c2c[nH]c3ccc(Cl)cc23)c1	39.1%
